Source: PubChem BioAssay (NCATS)
Values joined by “and” are separate entries in the source; they are usually repeats but may differ in a detail not shown here. Equal entries are not always repeated. Results filed as inconclusive are left out. Active and inactive are the calls of the source. Unless noted, calls follow the shape of the dose curve; as a rule, active = well fitted curve in the direction sought with a large enough effect; inconclusive = small, poorly fitted or top-dose-only effect, or another doubt; inactive = no such curve, though single readings can be large; an effect the other way counts as inactive or inconclusive.

Tests used:
[1] = Cell Viability - HepG2 (AID 433; calls by dose curve;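 also: potency is read from the fitted curve at half-maximal effect; potency for ATP loss meaning cytotoxicity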); conditions: qHTS
Outline: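 ATP luminescence (CellTiter-Glo) after 40 h compound exposure, 37 °C, HepG2, 1500 cells/well, complete medium. Normalized: DMSO = basal, 100 uM tamoxifen = 100% inhibition. AC50 via standard Hill equation.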

[2] = Cellular Toxicity (caspase-3) H-4-II-E (AID 663); conditions: H-4-II-E rat hepatoma; Potency: caspase-3 activation; series mostly up to 92.2 µM;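 also: cells exposed to compound for 16 hr before readout; 0% = DMSO basal and 100% = 100 µM tamoxifen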
Outline: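 Rat hepatoma H-4-II-E cells (1500/well) plated 5 hr, then exposed to compound titrations for 16 hr at 37 °C. Caspase-Glo 3/7 luminescence read after 20 min at RT; data normalized to DMSO and 100 uM tamoxifen, AC50 from Hill fits.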

[3] = Cellular Toxicity (caspase-3) Renal Proximal Tubule (AID 667); conditions: renal proximal tubule cells; series mostly up to 91.7 µM;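 also: cells exposed to compound for 16 hours at 37 °C before detection; 0% = DMSO basal and 100% = 10 µM staurosporine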
Outline: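 Luminescent caspase 3/7 signal from peptide-aminoluciferin cleavage measures apoptosis in freshly isolated rat kidney proximal tubule cells after 16 h compound exposure. Concentration-response data are normalized to DMSO and 10 uM staurosporine, and AC50 values come from Hill equation fits.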

[4] = biological target: Cytochrome P450 3A4 (Homo sapiens) (UniProt P08684); assay: qHTS Assay for Inhibitors and Substrates of Cytochrome P450 3A4 (AID 884); conditions: recombinant CYP3A4, Luciferin-PPXE luminescence; series mostly up to 57.1 µM; also: % is scaled to controls: 0 for no effect and ±100 for the full control effect; nearly all actives have a fitted effect of over 50% in size
Outline: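 20 nM human CYP3A4 with 25 uM Luciferin-PPXE (at KM) in 200 mM KPO4, preincubated 10 min with compound; NADPH regeneration started a 60 min RT reaction. Luciferin detected by luminescence, normalized to 57 uM ketoconazole as full inhibition.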

[5] = MultiTox-Fluor Cytotoxicity Assay - LYMP1-002 - Dead Cells (AID 960); conditions: LYMP1-002 lymphoblastoid cells, dead-cell protease fluorescence; series mostly up to 46.1 µM;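 also: 0% = DMSO and 100% = tetraoctylammonium bromide; nearly all actives have a fitted effect of over 60% in size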
Outline: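 Human lymphoblastoid cells (LYMP1-002), 2500/well in complete medium, were exposed to compounds for 16 hr at 37 C. Dead-cell protease activity was read as bis-AAF-R110 fluorescence (Ex/Em 485/520), normalized to DMSO and 15 uM tetraoctylammonium bromide; AC50 from Hill fits.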

[6] = MultiTox-Fluor Cytotoxicity Assay - LYMP1-003 - Live Cells (AID 962); conditions: LYMP1-003 lymphoblastoid cells, MultiTox-Fluor live-cell protease fluorescence; series mostly up to 92.2 µM;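 also: 0% = DMSO only and full loss = 92 µM tetraoctylammonium bromide; cytotoxic hits lower the live-cell protease signal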
Outline: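 LYMP1-003 human lymphoblastoid cells (2500/well) in complete medium were preincubated 5 hr at 37 C, then exposed to compounds for 16 hr at 37 C. Live-cell protease cleavage of GF-AFC read by fluorescence (Ex/Em 405/510); AC50 from Hill fits.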

[7] = Cell Viability - LYMP2-003 (AID 965); conditions: LYMP2-003 lymphoblastoid cell viability; series mostly up to 92.2 µM;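 also: cells exposed to compounds for 24 h before reading; 0% = DMSO only and full effect = 92 µM tetraoctylammonium bromide; nearly all actives have a fitted effect of over 50% in size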
Outline: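 CellTiter-Glo luminescence (cellular ATP) after 24 h compound exposure at 37 C in complete medium; 2500 cells/well, 5 h settling beforehand. Concentration-response fitted to standard Hill equation for AC50. Tetraoctylammonium bromide served as positive control.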

[8] = Cell Viability - LYMP2-005 (AID 967); conditions: LYMP2-005 lymphoblastoid cell viability; series mostly up to 92.2 µM;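 also: plate controls were DMSO only for no effect and 92 µM tetraoctylammonium bromide control for full effect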
Outline: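 Steps: seed 2500 LYMP2-005 cells/well, incubate 5 h at 37 C, add compound, incubate 24 h at 37 C, add CellTiter-Glo, wait 30 min at RT, read luminescence. Concentration-response data fitted to Hill equation for AC50.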

[9] = Cell Viability - LYMP2-015 (AID 971); conditions: LYMP2-015 lymphoblastoid cell viability; series mostly up to 92.2 µM;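 also: 0% = DMSO only and full effect = 92 µM tetraoctylammonium bromide; nearly all actives have a fitted effect of over 55% in size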
Outline: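 Human lymphoblastoid cells (2500/well) in complete medium were preincubated 5 hr at 37 C, then compound-treated 24 hr at 37 C. Intracellular ATP was read by CellTiter-Glo luminescence after 30 min at room temperature; AC50 came from Hill-equation concentration-response fits.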

[10] = Cell Viability - LYMP2-017 (AID 972); conditions: LYMP2-017 lymphoblastoid cell viability; series mostly up to 92.2 µM; also: % is scaled to controls: 0 for no effect and ±100 for the full control effect; nearly all actives have a fitted effect of over 55% in size
Outline: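 Human lymphoblastoid cells (2500/well) were seeded in complete medium, held 5 hr at 37 C, then exposed to compounds for 24 hr at 37 C. Intracellular ATP was read by CellTiter-Glo luminescence after 30 min at room temperature, with AC50 values from Hill-equation fits.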

[11] = Cell Viability - LYMP2-007 (AID 979); conditions: LYMP2-007 lymphoblastoid cell viability; series mostly up to 92.2 µM;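 also: cells exposed to compound for 24 h before reading; 0% = DMSO only and the negative end = 92 µM tetraoctylammonium bromide; nearly all actives have a fitted effect of over 60% in size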
Outline: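 Human lymphoblastoid cells (2500/well) were plated in complete medium, incubated 5 hr at 37 C, then exposed to compounds for 24 hr at 37 C. Intracellular ATP was read by CellTiter-Glo luminescence after 30 min at room temperature; AC50 from Hill fits.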

[12] = Cell Viability - LYMP2-016 (AID 984); conditions: LYMP2-016 lymphoblastoid cell viability, qHTS; series mostly up to 92.2 µM; also: % is scaled to controls: 0 for no effect and ±100 for the full control effect; nearly all actives have a fitted effect of over 55% in size
Outline: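 qHTS, 1536-well: 2500 LYMP2-016 cells/well, 5 hr 37 C, compound added, 24 hr 37 C, CellTiter-Glo 30 min RT, luminescence. Tetraoctylammonium bromide positive control. AC50 via Hill fit.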

[13] = Cell Viability - LYMP2-024 (AID 988); conditions: LYMP2-024 lymphoblastoid cell viability; series mostly up to 92.2 µM;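 also: plate controls were DMSO only for no effect and 92 µM tetraoctylammonium bromide for full effect; nearly all actives have a fitted effect of over 60% in size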
Outline: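 Human lymphoblastoid cells (2500/well) in complete medium were preincubated 5 hr at 37 C, then exposed to compounds for 24 hr at 37 C. Intracellular ATP was read by CellTiter-Glo luminescence; AC50 from Hill-equation fits of concentration-response data.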

[14] = Cell Viability - LYMP1-002 - Assay at 40 hr (AID 994); conditions: LYMP1-002 lymphoblastoid cell viability; series mostly up to 92.2 µM;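 also: 0% = DMSO only and full inhibition = 92 µM tetraoctylammonium bromide; nearly all actives have a fitted effect of over 60% in size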
Outline: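 Human lymphoblastoid cells, 2500/well in complete medium, were preincubated 5 hr at 37 C, then exposed to compounds for 40 hr at 37 C. Intracellular ATP was read by CellTiter-Glo luminescence after 30 min at room temperature; AC50 from Hill-equation fits.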

[15] = qHTS assay for small molecule activators of the p53 signaling pathway (AID 651743; active = well fitted activation curve with a large enough effect in the signal ratio, not every such curve was filed as active; the % refers to the signal ratio; also: % of control where 0% means no effect); conditions: HCT-116 p53RE-bla, beta-lactamase FRET ratio, 16 h; activation: hits give high values
Outline: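 HCT-116 p53RE-bla, 4,000 cells/well; 5 h settle; cpd/DMSO 16 h, 37 C; LiveBLAzer B/G 2 h RT; fluorescence intensity.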

[16] = biological target: Tumor necrosis factor (Homo sapiens) (UniProt P01375); assay: qHTS assay to identify small molecules that stimulate Tumor Necrosis Factor-alpha (TNF-alpha) secretion (AID 651757; active = well fitted curve in the direction sought with a large enough effect in the signal ratio; the % refers to the signal ratio; also: 0% is about no effect); conditions: Human cells, HTRF 665/615 ratio; series mostly up to 92.2 µM
Outline: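 THP-1 cells were exposed to compounds for 17 hrs at 37 C, after which secreted TNF-alpha was measured by homogeneous HTRF (TR-FRET) using cryptate- and XL665-labeled anti-TNF-alpha antibodies, read after 3 hr at room temperature.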

[17] = qHTS assay for small molecule antagonists of the retinoid-related orphan receptor gamma (ROR-gamma) signaling pathway - cell viability counter screen (AID 720652; active = well fitted curve in the direction sought with a large enough effect in the repeat runs; an effect the other way counts as inactive or inconclusive;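 also: CHO reporter cells with doxycycline-induced ROR-gamma expression; compound exposure lasted 16 hr before ATP read; % is scaled to controls: 0 for no effect and ±100 for the full control effect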); conditions: RORgamma reporter cell line viability counter screen; series mostly up to 92.2 µM
Outline: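 Counter screen in CHO cells carrying TET-inducible ROR-gamma and an ROR response element-luciferase reporter; cells plated 5 hr, compound pinned, doxycycline added, then 16 hr at 37 C. Viability read as intracellular ATP by CellTiter-Glo luminescence.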

[18] = qHTS assay for cell viability of HEK293 cells (AID 743288); conditions: ATP luminescence (CellTiter-Glo), 18 h, hits give low values; also: % is scaled to controls: 0 for no effect and ±100 for the full control effect; nearly all actives have a fitted effect of over 50% in size
Outline: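 Environmental chemicals tested in qHTS format against parental HEK293 cells; 18 h treatment, 37 C; read-out ATP luminescence (CellTiter-Glo), 30 min RT development.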

[19] = Cell Viability - LYMP2-014 (AID 983); conditions: LYMP2-014 lymphoblastoid cells, viability qHTS; series mostly up to 92.2 µM;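 also: plate controls were DMSO only for no effect and 92 µM tetraoctylammonium bromide for full effect; nearly all actives have a fitted effect of over 50% in size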
Outline: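 Human lymphoblastoid cells (2500/well) were pre-incubated 5 hr at 37 C, then exposed to compounds in complete medium for 24 hr at 37 C. Intracellular ATP was read by CellTiter-Glo luminescence after 30 min at room temperature; AC50 from Hill fits.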

[20] = Cell Viability - MRC5 (AID 434; calls by dose curve;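 also: potency is read from the fitted curve at half-maximal effect; potency reflects cytotoxicity seen as loss of intracellular ATP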); conditions: MRC5 lung fibroblast viability, qHTS
Outline: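 MRC5 normal human lung fibroblasts, 1500 cells/well, exposed to compound for 40 hr at 37 C. Cellular ATP was read by CellTiter-Glo luminescence; data normalized to DMSO and 100 uM tamoxifen, with AC50 from Hill fits.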

Sequence of Cytochrome P450 3A4 (Homo sapiens) (P08684 whole entry, looked up): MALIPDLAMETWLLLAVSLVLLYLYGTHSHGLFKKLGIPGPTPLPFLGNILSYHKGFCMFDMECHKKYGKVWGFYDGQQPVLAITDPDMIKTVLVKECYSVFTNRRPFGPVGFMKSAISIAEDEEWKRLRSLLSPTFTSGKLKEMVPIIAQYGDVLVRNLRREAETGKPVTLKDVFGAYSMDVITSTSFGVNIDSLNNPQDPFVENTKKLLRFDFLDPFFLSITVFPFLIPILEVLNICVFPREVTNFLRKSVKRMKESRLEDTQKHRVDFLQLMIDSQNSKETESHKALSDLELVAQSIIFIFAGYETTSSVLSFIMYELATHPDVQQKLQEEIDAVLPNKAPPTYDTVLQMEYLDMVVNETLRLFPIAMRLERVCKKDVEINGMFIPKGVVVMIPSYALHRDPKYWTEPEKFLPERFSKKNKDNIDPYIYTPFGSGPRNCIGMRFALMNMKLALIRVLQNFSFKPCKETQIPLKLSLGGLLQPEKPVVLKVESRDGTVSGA
Sequence of Tumor necrosis factor (Homo sapiens) (P01375 whole entry, looked up): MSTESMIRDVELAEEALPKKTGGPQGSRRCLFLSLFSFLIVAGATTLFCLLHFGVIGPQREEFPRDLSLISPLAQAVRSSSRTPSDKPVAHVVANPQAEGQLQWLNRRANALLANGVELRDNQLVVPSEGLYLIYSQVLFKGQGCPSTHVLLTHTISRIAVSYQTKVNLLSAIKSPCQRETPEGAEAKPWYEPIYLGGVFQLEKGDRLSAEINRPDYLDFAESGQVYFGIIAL

O=[N+]([O-])c1ccccc1O
inactive: Potency [1] > 92 µM | Potency [2] | outcome [3] | Potency [4] | Potency [5] | outcome [6] | Potency [7] | Potency [8] | Potency [9] | Potency [10] | Potency [11] | Potency [12] | Potency [13] | Potency [14] | activation [15] -2.01% | outcome [16] | Potency [17] | max response [18] 0.38%

CCOS(C)(=O)=O
inactive: Potency [1] > 92 µM | Potency [2] | outcome [3] | Potency [4] | Potency [5] | outcome [6] | Potency [7] | Potency [8] | Potency [9] | Potency [10] | Potency [11] | Potency [19] | Potency [12] | Potency [13] | Potency [14] | activation [15] -2.6% | outcome [16] | Potency [17] | max response [18] -14.8%

BrC(Br)Br
inactive: Potency [1] > 92 µM | Potency [20] > 92 µM | Potency [2] | outcome [3] | Potency [4] | Potency [5] | outcome [6] | Potency [7] | Potency [8] | Potency [9] | Potency [10] | Potency [11] | Potency [19] | Potency [12] | Potency [13] | Potency [14] | outcome [16] | Potency [17] | max response [18] -3.11%

Cc1ccc(N)cc1N
inactive: Potency [1] > 92 µM | Potency [20] > 92 µM | Potency [2] | outcome [3] | Potency [4] | outcome [6] | Potency [7] | Potency [8] | Potency [9] | Potency [10] | Potency [11] | Potency [19] | Potency [12] | Potency [13] | Potency [14] | activation [15] -3.51% and -0.675% | Potency [17] | max response [18] 6.42% and -0.208%

O=C(O)C(Br)CBr (stereo not given)
inactive: Potency [1] > 92 µM | Potency [20] > 92 µM | Potency [2] | Potency [4] | Potency [5] | outcome [6] | Potency [7] | Potency [8] | Potency [9] | Potency [10] | Potency [19] | Potency [12] | Potency [14] | activation [15] 3.2% | outcome [16] | Potency [17]
